These results are taken from PubChem BioAssay AID1559 (National Center for Advancing Translational Sciences (NCATS), 2009).

Records with an inconclusive call do not appear. A call without a number means that no potency is given here. Calls of active or inactive are those of the source. Calls follow the shape of the dose curve; as a rule, active = well fitted curve in the direction sought with a large enough effect; inconclusive = small, poorly fitted or top-dose-only effect, or another doubt; inactive = no such curve, though single readings can be large or run the other way.

The target of this assay is Microtubule-associated protein tau (Homo sapiens) (UniProt P10636). As to the kind of experiment: Confirmation Concentration-Response Assay for Inhibitors of Tau Fibril Formation, Fluorescence Polarization. The following applies: recombinant tau K18 P301L (four-repeat tau fragment) heparin fibrillization, Alexa594 FP; series mostly up to 57.1 µM. An excerpt: NIH Molecular Libraries Probe Production Network [MLPCN] NIH Chemical Genomics Center [NCGC] MLPCN Grant: X01 MH083262-01 Assay Provider: Carlo Ballatore, University of Pennsylvania NCGC Assay Overview: The microtubule-associated protein tau is an abundant protein in the axons of neurons that stabilizes microtubules. With its ability to modulate microtubule dynamics, tau contributes directly or indirectly, to key structural and regulatory cellular functions. Particularly important is the influence tau exerts on axonal transport, which allows signaling molecules, trophic factors and other essential cellular constituents to travel along the axons. Under pathological conditions, tau becomes sequestered into insoluble aggregates called neurofibrillary tangles. This phenomenon is believed to have pathological consequences by promoting axonal transport deficits that ultimately lead to synaptic dysfunction and neuronal loss. To identify inhibitors of tau aggregation, a heparin-induced tau fibril formation assay was used that employed a recombinantly expressed fragment of tau, K18 (Q242-E372), bearing a P301L mutation (Gustke et al. 1994; Hong et al. 1998). […] Gustke, N., B. Trinczek, et al. (1994). "Domains of tau protein and interactions with microtubules." Biochemistry 33(32): 9511-22. Hong, M., V. Zhukareva, et al. (1998). "Mutation-specific functional impairments in distinct tau isoforms of hereditary FTDP-17." Science 282(5395): 1914-7. Li, W. and V. M. Lee (2006). "Characterization of two VQIXXK motifs for tau fibrillization in vitro." Biochemistry 45(51): 15692-701. von Bergen, M., S. Barghorn, et al. (2001). "Mutations of tau protein in frontotemporal dementia promote aggregation of paired helical filaments by enhancing local beta-structure." J Biol Chem 276(51): 48165-74.
Chain of Microtubule-associated protein tau (Homo sapiens) (P10636 561-689 P618L limits assumed): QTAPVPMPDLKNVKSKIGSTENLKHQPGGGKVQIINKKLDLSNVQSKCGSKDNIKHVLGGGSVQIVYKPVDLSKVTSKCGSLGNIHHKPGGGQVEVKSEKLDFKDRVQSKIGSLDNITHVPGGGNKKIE
For screening, 2 uL/well human K18 P301L (15 uM unlabeled and 0.24 uM Alexa 594-labeled tau final concentrations) in reagent buffer (100 mM sodium acetate pH 7) was dispensed into black solid 1536-well plates (Grenier) using a solenoid-based dispenser. Following transfer of 23 nL compound or DMSO vehicle by a pin tool, 2 uL/well heparin (20 uM final concentration) in reagent buffer was added and the plate centrifuged 15 s at 1000 RPM. Plates were incubated 6 hr at 37 C and then 1 uL/well ThT (30 uM final concentration) was added. After a 1 hr ambient incubation, the plates were read by an Envision (Perkin Elmer) to monitor Alexa 594 FP (555 nm excitation and 632 nm emission). Keywords: NIH Roadmap, MLPCN, MLI, MLSMR, NCGC, qHTS, tau, tauopathies, Alzheimer's disease, fibril, neurodegeneration, aggregation
A general note: Polarisation of emitted light reports the rotation of a fluorescent probe.
For the compound `O=C(Cc1ccccc1)Nc1sc2c(c1C(=O)Nc1ccc(Br)cc1)CCCC2`, the Potency entry is “inactive”.

As for `O=C(NCc1cccnc1)C1CCN(S(=O)(=O)c2cccs2)CC1`, the Potency result was “inactive”.

With `CCN(c1ccccc1)S(=O)(=O)c1nnc(NC(=O)C(C)(C)C)s1`, the Potency entry is “inactive”.

Turning to `COc1ncc(-c2ccccc2)cc1N`, the Potency entry is “inactive”.

For `CC(C)c1ccc(NS(=O)(=O)c2ccc3[nH]cc(C(=O)NCCc4ccccc4)c(=O)c3c2)cc1`, the Potency result was “inactive”.

`O=C(Cc1ccccc1)Nc1sc2c(c1C(=O)Nc1ccc(Cl)cc1)CCCC2`: the Potency result is “inactive”.

`Nc1ccc(-c2ccc3ccccc3n2)cc1`: the Potency entry is “inactive”.

As for `Cc1ccc(NC(=O)N2CCN(c3ccccn3)CC2)cc1`, the Potency entry is “inactive”.

For the compound `O=C(Nc1ccccc1)Nc1ccccc1`, the Potency result was “inactive”.

As for `CCOC(=O)c1nn(-c2ccc(OC)cc2)c(=O)c2c(NC(=O)Cc3ccccc3)scc12`, the Potency result was “inactive”.

For `COC(=O)c1c(N)sc2c1C(C(=O)OC)CC2` (stereo not given), the Potency entry is “inactive”.

For the compound `CN(c1ccccc1)S(=O)(=O)c1nnc(NC(=O)COc2ccccc2)s1`, the Potency result is “inactive”.

Regarding `COc1ccc2c(c1)c(CC(=O)N1CCOCC1)c(C)n2C(=O)c1ccc(Cl)cc1`, the Potency entry is “inactive”.

`CN1CCc2sc(NC(=O)Cc3ccccc3)c(C(=O)Nc3ccc(Cl)cc3)c2C1`: the Potency entry was “inactive”.

For `COC(=O)C1CCc2sc(N)c(C(=O)OCc3ccccc3)c21` (stereo not given), the Potency entry is “inactive”.

In the case of `Cc1ccc(NCc2cc3cc4c(cc3n(CC(=O)Nc3ccc(C)cc3)c2=O)OCCO4)cc1`, the Potency result was “inactive”.

In the case of `Cc1nc2ccccc2oc1=O`, the Potency result was “inactive”.

Consider `O=S(=O)(c1ccc(NC(=S)N/N=C/c2ccc(N3CCOCC3)cc2)cc1)N1CCOCC1`, for which the Potency entry was “inactive”.

Take `O=C(NCCCO)Nc1ccc2nc(-c3ccco3)c(-c3ccco3)nc2c1`: the Potency is 7.94 µM (active).

As for `COc1cc(/C=N/N=C2/NC(=O)C(CC(=O)O)S2)ccc1OCc1ccc(Cl)cc1` (stereo not given), the Potency result is “inactive”.

Turning to `CCOC(=O)c1c(N)sc2c1CN(C)CC2`, the Potency result is “inactive”.

Consider `Cc1ccc(NC(=O)c2c(NC(=O)Cc3ccccc3)sc3c2CCCC3)cc1`, for which the Potency entry was “inactive”.

Take `CCOC(=O)c1c(N)sc2c1CCOC2`: the Potency entry was “inactive”.

On to `COC(=O)c1c(NC(=O)C(C)(C)C)sc2c1C(C(=O)OC)CC2` (stereo not given), for which the Potency entry is “inactive”.

`NCCc1ccc(O)c(O)c1`: the Potency result is “inactive”.

Regarding `CC(=O)Nc1sc(C)c2cnn(-c3ccccc3)c(=O)c12`, the Potency result is “inactive”.

On to `CCOC(=O)c1nn(-c2ccccc2F)c(=O)c2c(N)scc12`, for which the Potency result is “inactive”.

As to `COc1c(Cl)cccc1NC(=O)c1c(NC(=O)Cc2ccccc2)sc2c1CCCC2`, the Potency result was “inactive”.

Take `O=C(Nc1cccc(-c2nc3ccccc3o2)c1)c1cc([N+](=O)[O-])ccc1N1CCOCC1`: the Potency entry was “inactive”.

Turning to `CC1CCc2c(sc(NC(=O)Cc3ccccc3)c2C(=O)Nc2ccc(Cl)cc2)C1` (stereo not given), the Potency entry is “inactive”.

For the compound `Cn1sc(NC(=O)c2ccccc2)nc1=O`, the Potency result is “inactive”.

On to `Cc1ccc(SCc2cc(=O)n(C)[nH]2)cc1`, for which the Potency entry was “inactive”.

Turning to `COc1cccc(/C=C2/SC(=S)N(CC(=O)Nc3nnc(C)s3)C2=O)c1`, the Potency result is “inactive”.

With `N#Cc1cccc(NC(=O)c2ccc3c(c2)N(Cc2cccc(Cl)c2)C(=O)c2ccccc2S3(=O)=O)c1`, the Potency entry was “inactive”.

Take `S=C1Cc2ccccc2N1`: the Potency entry was “inactive”.

With `COc1ccc2oc(-c3ccc(NC(=O)c4ccc(N5CCOCC5)c([N+](=O)[O-])c4)cc3)nc2c1`, the Potency entry was “inactive”.

Take `CC(C)(C)c1ccc(NC(=O)N2CCN(c3ccc([N+](=O)[O-])cn3)CC2)cc1`: the Potency result is “inactive”.

In the case of `Nc1scc2c(C(=O)O)nn(-c3ccccc3)c(=O)c12`, the Potency is 7.08 µM (active).

Take `O=C(O)CN1C(=O)/C(=C/c2ccc(-c3cccc(Cl)c3)o2)SC1=S`: the Potency entry is “inactive”.

On to `COc1ccc(NC(=O)c2c(NC(=O)Cc3ccccc3)sc3c2CCCC3)cc1`, for which the Potency result is “inactive”.
